The values that follow come from PubChem BioAssay.

Test [1] in a line: A549 cell viability effects, profiling panel, calcein-AM fluorescence, 48 h, basal (AID 1162). As to conditions: higher = more signal.
The nature of test [2]: adipocyte viability effects, profiling panel, cell-based, 3T3-L1 adipocytes, calcein-AM fluorescence, 48 h, basal (AID 1163). As to conditions: 3T3-L1 adipocytes viability, higher = more signal.
The nature of test [3]: HepG2 cell viability effects, profiling panel, calcein-AM fluorescence, 48 h, basal (AID 1164). As to conditions: higher = more signal.
The nature of test [4]: MM1S cell viability effects, profiling panel, calcein-AM fluorescence, 48 h, basal (AID 1165).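 Also: viability of MM1S multiple myeloma cells under basal unstimulated conditions.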 As to conditions: higher = more signal.
The nature of test [5]: basal RPMI8226 viability, no added stimulus, profiling panel, cell-based, calcein-AM fluorescence, 48 h, PK04 Diversity Set (AID 1166).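 Also: cells grown under basal conditions without added stimulus.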 Conditions: RPMI8226 myeloma viability, higher = more signal.
The nature of test [6]: basal HepG2 mitochondrial membrane potential changes, profiling panel, cell-based, JC-1 fluorescence, 24 h, 100 nL compound (AID 1167). As to conditions: higher = more signal.
Test [7] is described as follows: basal 3T3-L1 adipocyte mitochondrial potential changes, profiling panel, cell-based, JC-1 fluorescence, 3T3-L1 adipocytes, 24 h, 100 nL compound (AID 1168). As to conditions: JC-1 mitochondrial fluorescence, higher = more signal, called active from +8 up or from −8 down.
A short description of test [8]: basal RPMI8226 mitochondrial membrane potential changes, profiling panel, cell-based, JC-1 fluorescence, 24 h, 100 nL compound (AID 1169). Conditions: RPMI8226 myeloma, JC-1 mitochondrial potential fluorescence, higher = more signal.
The nature of test [9]: basal MM1S mitochondrial membrane potential changes, profiling panel, cell-based, JC-1 fluorescence, 24 h, 100 nL compound (AID 1170). Conditions: higher = more signal.
A short description of test [10]: A549 lung cancer cell viability effects, profiling panel, resazurin fluorescence, 24 h, PK04 Diversity Set (AID 1171). As to conditions: higher = more signal, called active from +8 up or from −8 down.

Structures are written as SMILES. Calls of active or inactive are those of the source.
Also: test concentration not given here.

Consider `CCOC(=O)C[C@H]1[C@H](OC(=O)Cc2ccc3c(c2)OCO3)[C@@H](NC(=O)CC(C)C)c2cc(OCCCO)ccc2N1C(=O)c1ccccc1`, for which the z-score in test [1] was 2.34; in [2], -0.148; in test [3], 0.978; in [4] it was 0.532; in test [5], 2.13; in [6], 1.78. The z-score is 1.58 (inactive) in [7], -0.0658 in [8], 0.751 in test [9] and 1.16 (inactive) in test [10].
For `COCCOC(=O)N1C(=O)[C@@]2(c3cc(C#CCCO)ccc31)[C@H](C(=O)N1CCCCCCC1)[C@H]1C(=O)O[C@H](c3ccccc3)[C@H](c3ccccc3)N1[C@@H]2c1ccc(O)cc1`, the z-score is 1.53 in test [1]; 0.843 in test [2]; 1.87 in test [3]; 0.555 in test [4]; -0.479 in [5]; 0.538 in test [6]. In addition, the z-score in [7] was 2.37 (inactive); in [8], -1.04; in test [9], 0.0272; in [10], 0.641 (inactive).
With `O=C1C2C=CC(C(O)C#Cc3ccccc3)N(Nc3ccccc3)C2C(=O)N1c1ccccc1` (stereo not given), the z-score is -0.284 in test [1]; -1.26 in test [2]; -0.374 in test [3]; 0.0195 in test [4]; -0.619 in test [5]; -1.53 in test [6]. The z-score was -0.869 (inactive) in test [7], -0.449 in test [8], -0.41 in [9] and 0.0504 (inactive) in test [10].
On to `CCN1C(C)=C(C(=O)OC)[C@@H](c2ccccc2)N2C(=O)[C@](O)(C(=O)OC)[C@@H](c3ccccc3)C(C(=O)c3ccccc3)=C12`, for which the z-score in test [1] was 0.804; in [2], 0.439; in test [3] it was 0.534; in test [4], 0.144; in [5], -0.623; in [6], 4.64. Further, the z-score in test [7] is 0.454 (inactive); in test [8], -0.602; in test [9], 0.229; in test [10], 2.64 (inactive).
For `O=C1O[C@H](c2ccccc2)[C@H](c2ccccc2)N2[C@H]1[C@@H](C(=O)NC[C@H](O)c1ccccc1)[C@]1(C(=O)Nc3ccc(C#CC4(O)CCCCCC4)cc31)[C@H]2c1ccc(OCCO)cc1`, the z-score in [1] was -1.2; in test [2], 0.694; in test [3], 0.643; in test [4], -1.29; in [5], -0.587; in [6], -1.32. Further, the z-score is 1.78 (inactive) in [7], -0.842 in test [8], -0.469 in test [9] and 0.132 (inactive) in [10].
With `O=C1c2ccccc2[C@](Cc2ccccc2I)(C(=O)O)[C@H](c2ccc(CO)cc2)N1C1CCCCC1`, the z-score is 0.0699 in test [1]; 2.82 in test [2]; -0.0275 in [3]; 0.832 in [4]; -3.14 in [5]; 0.0952 in [6]. Moreover, the z-score in [7] is -0.641 (inactive); in [8], -0.193; in test [9], 0.148; in test [10], 1.07 (inactive).
Regarding `COc1ccc([C@H]2C[C@H]3C(Br)=C[C@]2(OC)C(=O)[C@]32CO2)cc1`, the z-score was -0.909 in test [1]; -0.105 in test [2]; -1.19 in test [3]; -2.1 in test [4]; -0.393 in [5]; -2.15 in [6]. In addition, the z-score in test [7] was -0.414 (inactive); in test [8], -1.07; in test [9], -0.717; in test [10], 0.596 (inactive).
With `O=C1c2ccccc2[C@](Cc2ccccc2I)(C(=O)NCc2ccccc2)[C@H](c2ccc(CO)cc2)N1Cc1ccccc1C(F)(F)F`, the z-score in test [1] is 0.582; in test [2], 1.06; in test [3], 0.185; in [4] it was -0.698; in test [5], 0.0474; in test [6], 1.11. Moreover, the z-score in test [7] is 0.789 (inactive); in [8] it was 0.467; in test [9], 0.463; in [10], 0.584 (inactive).
In the case of `CCCC=C(CCC)[C@@H](NS(=O)(=O)c1ccc(-c2ccccc2)cc1)c1ccc(C(=O)OC)cc1`, the z-score in test [1] is -1.34; in [2], 0.906; in test [3], -1.52; in [4] it was -1.18; in test [5], -2.93; in test [6] it was -4.34. Also, the z-score in test [7] was 0.0846 (inactive); in [8], 0.326; in test [9], -1.78; in test [10] it was 1.35 (inactive).
Turning to `C=CC[C@]1(C(=O)OC)N=C(c2ccc(OCCCO)cc2)O[C@H]1c1ccccc1CN=[N+]=[N-]`, the z-score in test [1] is -0.844; in [2], 1.51; in test [3], -1.09; in test [4], -2.04; in test [5], -2.24; in test [6], -0.000782. Further, the z-score in test [7] was 0.21 (inactive); in [8] it was -1.01; in test [9], 0.734; in [10], -0.179 (inactive).
With `O=C1OCCC/C=C\[C@H]2OC34C=CCN(CCN5CCOCC5)C(=O)[C@H]3N(CCCCCO)C(=O)[C@@H]4C12` (stereo not given in full), the z-score is 0.739 in test [1]; 0.216 in test [2]; -0.123 in test [3]; 1.1 in test [4]; -0.0521 in test [5]; -1.04 in test [6]. In addition, the z-score in test [7] was 0.348 (inactive); in [8], 0.329; in test [9], -0.102; in [10], -0.254 (inactive).
For the molecule `O=C(CS)NCCCCCNC(=O)[C@H]1C[C@H]2C(=O)N3CCC[C@H]3C(=O)N2[C@H]1c1ccc(O)cc1`, the z-score in test [1] is 0.931; in test [2], -0.172; in test [3], -0.0292; in [4] it was 0.965; in test [5], -0.0858; in [6] it was 1.89. Moreover, the z-score in test [7] is 0.797 (inactive); in test [8], 0.34; in test [9], -0.235; in [10], 0.641 (inactive).
As for `C=CCc1cccc([C@@H]2[C@@H](C)CC[C@H]3C(=O)N4[C@H](c5cccc(CC=C)c5)[C@@H](C)CC[C@H]4C(=O)N23)c1`, the z-score in test [1] was -0.814; in test [2], 1.29; in test [3] it was -0.746; in test [4], -3.58; in [5], -3.9; in test [6], 2.17. Moreover, the z-score in test [7] was 0.639 (inactive); in [8] it was -0.811; in test [9], -1.28; in test [10], 3.27 (inactive).
Turning to `C=CCOC(=O)[C@@H]1[C@H]2C(=O)O[C@H](c3ccccc3)[C@H](c3ccccc3)N2[C@H](c2ccc(OCCOC(=O)[C@H]3C[C@H]4C(=O)N5CCC[C@H]5C(=O)N4[C@H]3c3ccc(O)cc3)cc2)[C@@]12C(=O)Nc1ccccc12`, the z-score in test [1] was 0.17; in test [2], 1.25; in test [3], -1.06; in test [4], -0.222; in test [5] it was -0.931; in test [6] it was -1.16. In addition, the z-score was 0.597 (inactive) in test [7], -0.674 in test [8], -0.393 in test [9] and -0.0653 (inactive) in test [10].
Take `CC(=O)NCCCC[C@@H]1NC(=O)[C@@H]2C[C@H](C(=O)NCc3ccc(F)cc3)[C@H](c3cccc(OCCO)c3)N2C1=O`: the z-score in test [1] was 0.53; in test [2], 0.0222; in [3] it was 0.64; in test [4], -0.0893; in test [5] it was -0.12; in test [6], -0.0575. Also, the z-score in [7] was -0.568 (inactive); in test [8], -0.3; in [9], -0.513; in test [10], -0.12 (inactive).
